Compound activity as filed in PubChem.
Myeloid diff MLP = induction of myeloid progenitor differentiation, primary screen, cell-based, flow cytometry, MLPCN library; ER-HoxA9 myeloid progenitors, lysozyme-GFP differentiation; actives 1% (n = 360,000); calls only at 10 µM;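 active means normalized GFP-positive differentiation at or above the plate's own cutoff, the solvent-only control mean plus 3 SD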;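 further: cells exposed to compound for four days before flow analysis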
HNF4A DNA FP = change in binding of human HNF4A to DNA, primary screen, biochemical, fluorescence polarization, FITC-DNA. Hepatocyte nuclear factor 4-alpha (Homo sapiens), P41235. 1 h. activity change, % at 10 µM. actives 0.3% (n = 360,000). AID 1224865, 2016; in the data active means activity change above about 30%, passing the limit was not always enough
Target sequence (P41235 whole entry, looked up): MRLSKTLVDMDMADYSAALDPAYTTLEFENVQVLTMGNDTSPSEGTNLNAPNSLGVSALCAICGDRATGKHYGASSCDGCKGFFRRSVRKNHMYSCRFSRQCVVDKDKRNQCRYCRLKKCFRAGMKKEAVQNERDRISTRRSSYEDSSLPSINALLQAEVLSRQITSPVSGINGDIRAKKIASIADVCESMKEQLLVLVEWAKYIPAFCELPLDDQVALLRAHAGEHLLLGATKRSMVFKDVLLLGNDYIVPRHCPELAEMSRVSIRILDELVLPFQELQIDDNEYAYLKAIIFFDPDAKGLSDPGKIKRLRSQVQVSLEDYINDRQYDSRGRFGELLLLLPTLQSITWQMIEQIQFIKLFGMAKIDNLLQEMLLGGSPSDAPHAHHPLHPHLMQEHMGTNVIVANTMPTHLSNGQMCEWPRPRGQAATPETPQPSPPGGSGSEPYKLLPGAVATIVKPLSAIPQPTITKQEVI
TPT1 inh = Candida albicans TPT1 enzyme inhibitors, primary screen, biochemical, fluorescence polarization; tRNA 2'-phosphotransferase TPT1 (Candida albicans SC5314); recombinant caTPT1, FP RNA substrate dephosphorylation; inhibition, % at 5 µM; actives 0.81% (n = 300,000); AID 1962, 2009;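 active means inhibition above the mean of all tested compounds plus 3 SD, set per screening campaign, cut at about 24% in these data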;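 further: plate controls were DMSO alone for no effect and ferristatin control at 100 nM for full effect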
Rpn11 inh = Rpn11 (PSMD14) deubiquitinase inhibitors, primary screen, biochemical, fluorescence polarization, uHTS; 26S proteasome non-ATPase regulatory subunit 14 (Homo sapiens), O00487; AID 588493, 2011; inhibition, % at 20 µM; actives 0.59% (n = 360,000); human 26S proteasome, Ub4-pepOG fluorescence polarization; 20S core pre-blocked with epoxomicin;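 active means inhibition at 20 µM, scaled to each plate's controls, above about 33%, limit read from the data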
caTPT1 confirm = Candida albicans TPT1 inhibitors, confirmation, biochemical, fluorescence polarization, triplicate | actives 74% (n = 2,400) | inhibition, % at 5 µM | AID 2149, 2009 | recombinant caTPT1, RNase T1 coupled | shares compounds with TPT1 inh;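 active means inhibition above the primary screen limit, the mean inhibition of all tested compounds plus 3 SD, cut at about 25% in these data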
RNase T1 inh = RNase T1 inhibitors, counter-screen for TPT1 inhibitor project, biochemical, fluorescence polarization. shares compounds with TPT1 inh. RNase T1 cleavage, 1536-well. inhibition, % at 5 µM. actives 83% (n = 2,400). AID 2153, 2009;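 active means inhibition above the solvent-only control well mean plus 3 SD, limit set per screening run, cut at about 23% in these data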;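 further: plate controls were DMSO wells with enzyme for no effect and wells without RNase T1 for full effect; inhibitors block cleavage so intact labeled substrate keeps polarization high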
* hit, by the source's call; i = inactive; . = not tested or not shown; + = active, no number. Only some compounds are listed: those with a hit (about 2.1% of all), similar ones and a draw of the others.

SMILES	Myeloid diff MLP	HNF4A DNA FP	TPT1 inh	Rpn11 inh	caTPT1 confirm	RNase T1 inh
CC(=O)c1ccc(S(=O)(=O)NCCc2csc(-c3cccnc3)n2)cc1	i	0	-4	3	.	.
Cc1ccc(CNC(=O)C2CCCN(S(=O)(=O)c3c(C)noc3/C=C/N(C)C)C2)cc1 (configuration not stated)	i	3	12	3	.	.
CN1/C(=C\C=C2/SC(=S)NC2=O)C(C)(C)c2ccccc21	+	-4	106*	.	111*	106*
CCN(CC)C(=O)Oc1ccc(Br)cc1C(=O)Nc1ccc(F)cc1F	i	3	-1	-2	.	.
COc1cc(CC(=O)N2c3ccccc3N=C(c3ccccc3)C2C(=O)NCc2ccccc2)cc(OC)c1 (configuration not stated)	i	2	.	.	.	.
c1ccc2nc(-c3ccc(N4CCOCC4)cc3)ccc2c1	i	3	4	13	.	.
COc1ccc(N(CC(=O)NCc2cccnc2)S(=O)(=O)c2c(C)nn(C)c2C)cc1	i	4	-1	-1	.	.
COc1cc(/C=C(\C#N)c2[nH]nc(N)c2C#N)cc(OC)c1O	i	11	25*	17	33*	37*
O=C(N/N=C/c1cc(Br)cc(Br)c1O)c1ccncc1	.	.	89*	.	77*	83*
COCCn1c(SCC(=O)NC2(C#N)CCCCC2)nc2ccccc2c1=O	i	4	.	-15	.	.
Cn1cccc1CC(=O)N/N=C/c1cccc2ccccc12	i	-2	33*	-14	20	30*
CCSc1ccc([C@@H]2[C@H]3C(=O)N(CC)C(=O)[C@H]3[C@]3(C(=O)OC)CCCCN23)cc1	i	11	24*	16	39*	49*
CC(C)c1ccccc1NC(=S)NN(Cc1ccccc1)c1ccccc1	i	3	-5	8	.	.
CC1(C)CC(=O)C=C(NNC(=O)c2ccccc2O)C1	i	9	39*	25	46*	57*
